# Data as given in ChEMBL document CHEMBL3988442, “University of Dundee, Small-Polar-MMV Screening Library” (2021).
# Hit rate of the full screen: of about 48,000 compounds, about 13,000 (27%) showed an effect of 50% or more. This is one part of the list.
# System: Wolbachia pipientis
# Assay: Anti-Wolbachia Cell-Based Screen
# Type: functional
# Parameters: scale not given: in the data most compounds retested in dose-response had high values
# Details: 5 µM
row,Compound,Percent Effect
1,CSc1nc2cc(C)n(CC(=O)NC(C)C)c2c(=O)n1CC(C)C,0.5328%
2,Cc1ccc(-n2ccnc2)c(C(=O)NCCCN(C)C)c1,-3.641%
3,COc1cc(C)nc(N2CCN(Cc3nccn3C)CC2)n1,16.21%
4,O=C(C1=CCCC1)N1C[C@H](OCc2cccnc2)[C@H]2OCCC[C@H]21,-3.807%
5,Cc1nn(CCO)cc1CN1CCC(N2CCC(O)CC2)CC1,-2.078%
6,CC1CN(C(=O)NCc2cnn(-c3ccc(F)cc3F)c2)CCO1 (centres undefined),-3.691%
7,CCC(=O)c1ccc(OCC(=O)NCC2CCCO2)cc1 (centres undefined),8.672%
8,Cc1noc(C)c1CNC(=O)N1CCC(NS(C)(=O)=O)CC1,-20.1%
9,COCC(NC(=O)c1cnn(C)c1)c1cccc(C(F)(F)F)c1 (centres undefined),-8.704%
10,CC(C(=O)N1CCOCC1)N1CCc2cncnc2C1 (centres undefined),24.13%
11,Cc1cc(C2CCCN2C(=O)COc2ccc(CC#N)cc2)no1 (centres undefined),-10.78%
12,Cc1nc(O)cc(CN2C[C@H](NC(=O)C3CCC3)[C@@H](C3CC3)C2)n1,-31.53%
13,CCCC(=O)NC(C(=O)OC)c1cc(F)ccc1F (centres undefined),95.91%
14,CCOC(C)c1noc(CN2CCN(Cc3cccnc3)CC2)n1 (centres undefined),-3.385%
15,CCCc1nc(N(C)CCc2noc(C(C)C)n2)c2cnn(C)c2n1,13.53%
16,CN(C)CC1CN(Cc2csc(C3CCCC3)n2)CCO1 (centres undefined),6.428%
17,Cc1nc(NC(=O)NC2CC(=O)N(C)C2)nn1C(C)C (centres undefined),-15.27%
18,Cc1cccc(N(CCC(N)=O)CC(=O)NC2CCCC2)c1,-5.461%
19,c1coc(-c2nc3c(c(N4CCCN5CCC[C@H]5C4)n2)CCNCC3)c1,-2.635%
20,Cc1nc2ccccn2c1CN1C[C@@H](CN(C)CCO)[C@@H](CO)C1,-4.106%
21,O=S(=O)(Cc1ccccc1F)Cc1nnnn1C1CC1,106.9%
22,CCOCCCNC(=O)C1(C)CCC(=O)N1Cc1ccccc1F (centres undefined),119.7%
23,CCCn1nc(-c2nc(Cc3ccc(OC)cc3)no2)ccc1=O,-20.77%
24,CN(C)C1CC2(CCN(C(=O)NC3CC3)CC2)c2ccccc21.O=C(O)C(F)(F)F (centres undefined),-41.61%
25,CC1=CC(C)(C)N(CN2C(=O)c3ccccc3C2=O)c2ccccc21,-12.76%

row,Compound,Percent Effect
1,CCN(C)c1ncnc2c1CCN(S(=O)(=O)c1ccccc1)CC2.O=C(O)C(F)(F)F,77.11%
2,Cc1cccc(CN2C[C@@H]3OCCN(S(=O)(=O)N(C)C)[C@@H]3C2)c1.O=C(O)C(F)(F)F,1.609%
3,Cn1cnc(S(=O)(=O)NCC2(O)CCc3ccccc3C2)c1 (centres undefined),-0.2896%
4,CNC(=O)CN1CCO[C@H]2CN(CC3CCOCC3)C[C@H]21.O=C(O)C(F)(F)F.O=C(O)C(F)(F)F,-17.71%
5,Cc1cccc(C(=O)N2CCN(c3ccccc3F)CC2)n1,-20.73%
6,CN(C)C(=O)N1CCN(C(=O)CCc2ccccc2)[C@H]2CS(=O)(=O)C[C@H]21,-4.375%
7,Cn1nccc1C(=O)N1C[C@@H]2CN(S(C)(=O)=O)CCO[C@@H]2C1,115.5%
8,O=C(C1CCSCC1)N1CCC2(CC1)COC(COCC1CC1)C2 (centres undefined),0.4038%
9,O=C(O)C(F)(F)F.O=C([C@H]1CC[C@@H]2[C@@H](CCN2C2CCCCC2)O1)N1CCOCC1,120.9%
10,CC1CCC(NS(=O)(=O)CC(=O)NC2(C(N)=O)CCCC2)CC1 (centres undefined),92.28%
11,CCC1c2ccccc2CCN1C(=O)c1ccc(OC)nn1 (centres undefined),-4.117%
12,OCCOCCN1CCCC1c1nc2cc(F)ccc2[nH]1 (centres undefined),-0.6121%
13,CN(Cc1ccco1)C(=O)Nc1ccc(=O)n(C)c1,2.905%
14,CCn1nccc1CN(C)C(=O)Cn1nc(C)cc1C,69.47%
15,CCS(=O)(=O)N1CCN(C(=O)C(C)C)CC2(CC(=O)N(C)C2)C1 (centres undefined),-2.529%
16,COc1cc(Cl)ccc1CNC(=O)N1CCC(n2cncn2)CC1,88.5%
17,CCOC(=O)N1CCN(c2nc(NC3CC3)c3ccccc3n2)CC1.Cl,12.46%
18,Cc1nc2ccccc2nc1NCc1cccc(OCC2CCCO2)c1 (centres undefined),113.3%
19,O=C(NC1CC1)N1CCOC2(CCCN(c3cccc(F)c3)C2)C1 (centres undefined),-2.504%
20,COc1ccc2c(c1)OCC(Cc1cnc(N)c(C)c1)C2 (centres undefined),16.7%
21,CC(C)(C)n1ncc2c1NC(=O)CC2c1ccsc1 (centres undefined),12.08%
22,Cc1[nH]ccc1C(=O)N1CCOCC12CCCC2,102.2%
23,Cc1cnn(C(C)C(=O)NCC2CCN(c3cnn(C)c(=O)c3)CC2)c1 (centres undefined),-4.842%
24,CCN1CC(C(=O)NC(C)(C)CNC(=O)OC(C)(C)C)CC1=O (centres undefined),-0.2967%
